For assay [1], the system named is Plasmodium falciparum Sir2 (PF13_0152, Sir2A). The assay is described as follows: Plasmodium falciparum Sir2A binding compounds – biochemical, small-molecule microarray, 635 nm fluorescence, primary screen (AID 1098).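 Note: score merges spot fluorescence intensity with its signal-to-noise ratio.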 The conditions noted are these: fluorescence 635 nm, higher = more signal.
Assay [2] can be described thus: probe aDKK1 binding to arrayed compounds – biochemical, biotinylated probe, 635/667 nm fluorescence, primary screen (AID 1099).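 Note: score merges 667nm spot fluorescence with signal to noise across triplicate slides.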 The conditions noted are these: small-molecule microarray, higher = more signal.
Assay [3] in a line: probe aCHRDL2 binding to arrayed compounds – biochemical, biotinylated probe, 635/667 nm fluorescence, primary screen (AID 1100). The conditions noted are these: small-molecule microarray, higher = more signal.
Assay [4] is described as follows: change in splice reporter luminescence, either direction, cell-based, HEK293, spliceosome inhibition project, primary screen (AID 1101).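 Note: HEK293 cells carrying a splicing-competent luciferase reporter gene; test concentration not given here.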 Conditions: HEK293 splicing luciferase reporter, 24 h, higher = more signal, called active from +8 up or from −8 down.
Assay [5] deals with Fibroblast growth factor 10 (Homo sapiens) (UniProt O15520). The assay is described as follows: compounds binding fibroblast growth factor 10 – biochemical, small-molecule microarray, 635 nm fluorescence, primary screen (AID 1102). Conditions: FGF10 binding, fluorescence 635 nm, higher = more signal.
For assay [6], the system named is glycogen synthase kinase-3 (GSK3A per assay name; protocol says GSK3B). The assay is described as follows: compounds binding glycogen synthase kinase-3 – biochemical, small-molecule microarray, 635 nm fluorescence, GSK3A, primary screen (AID 1103). Note: the record names both GSK3A and GSK3B. The conditions noted are these: fluorescence 635 nm, higher = more signal.
Assay [7] has as its target Epidermal growth factor receptor (Homo sapiens) (UniProt P00533). The assay is described as follows: compounds binding epidermal growth factor receptor – biochemical, small-molecule microarray, 635 nm fluorescence, primary screen (AID 1104).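 Note: score merges 667 nm emission intensity with spot signal to noise over triplicate slides.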 Conditions: EGFR binding, higher = more signal.
The target in assay [8] is Follistatin-related protein 3 (Homo sapiens) (UniProt O95633). The assay is described as follows: compounds binding follistatin-related protein 3 – biochemical, small-molecule microarray, 635 nm fluorescence, primary screen (AID 1105).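 Note: score merges emission near 667 nm and signal to noise per printed spot across three slides.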 Conditions: FSTL3 binding, higher = more signal.
The target in assay [9] is Dickkopf-related protein 1 (Homo sapiens) (UniProt O94907). The assay is described as follows: small molecules binding DKK1 protein – biochemical, small-molecule microarray, 635 nm fluorescence scan, primary screen (AID 1106).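 Note: score merges emission near 667 nm with signal to noise over three replicate slides.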 The conditions noted are these: higher = more signal.
For assay [10], the system named is Inhibin beta A chain (activin A). The assay is described as follows: small molecules binding activin A – biochemical, small-molecule microarray, 635 nm fluorescence scan, primary screen (AID 1107).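 Note: mouse activin A protein probed at 4.33 µg/mL on printed slides; score merges bound-protein fluorescence near 667 nm with spot signal-to-noise.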 The conditions noted are these: INHBA, higher = more signal.
The subject of assay [11] is Human papillomavirus type 1a protein E7 (residues 44-93). The assay is described as follows: small molecules binding HPV E7 44-93 – biochemical, small-molecule microarray, residues 44-93, 635 nm fluorescence, primary screen (AID 1108).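 Note: E7 fragment applied at 1 µg/mL in TBST for 1 h at 4 C; score combines spot fluorescence with its signal to noise ratio.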 Conditions: fluorescence 635 nm, higher = more signal.
Assay [12] in a line: hepatitis C replication reporter changes, two-sided – Huh7 cells, luciferase reporter, HCV replication inhibitor project, primary screen (AID 1109).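 Note: huh7 hepatoma cells harbouring a luciferase neomycin HCV replicon reporter; luciferase luminescence as measure of HCV replicon replication; test concentration not given here.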 Conditions: Huh7 HCV replicon luciferase reporter, 48 h; higher = more signal.
The target of assay [13] is Left-right determination factor 2 (Homo sapiens) (UniProt O00292). The assay is described as follows: small molecules binding LEFTY2 protein – biochemical, small-molecule microarray, 635 nm fluorescence scan, primary screen (AID 1110). Conditions: higher = more signal.
The target of assay [14] is Calmodulin-1 (Homo sapiens) (UniProt P0DP23). The assay is described as follows: small molecules binding calmodulin-1 with EGTA – biochemical, small-molecule microarray, Cy5-labelled CALM1, profiling panel (AID 1111).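 Note: labelled calmodulin applied in Tris saline Tween buffer holding calcium plus EGTA and DTT.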 Conditions: Cy5-CALM1 binding fluorescence, higher = more signal.
Assay [15] shares this target. The assay is described as follows: small molecules binding Ca-loaded calmodulin-1 – biochemical, small-molecule microarray, Cy5-labelled CALM1, plus calcium, artefact control for SMM control-protein annotation, profiling panel (AID 1112).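 Note: score merges spot fluorescence with signal to noise from triplicate slides.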 The conditions noted are these: Cy5-CALM1 binding fluorescence, higher = more signal.
Assay [16] is described as follows: probe aWnt5a binding to arrayed compounds – biochemical, biotinylated probe, 635/667 nm fluorescence, primary screen (AID 1113).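 Note: score merges 667 nm fluorescence intensity with signal-to-noise per printed feature.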 Conditions: small-molecule microarray, higher = more signal.
The nature of assay [17]: probe aShh binding to arrayed compounds – biochemical, biotinylated probe, 635/667 nm fluorescence, primary screen (AID 1114).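 Note: probe is biotin-labelled aShh protein from a stem cell growth factor screen; measures binding of labelled protein to compounds printed on the slide; score merges feature fluorescence at 667 nm with signal-to-noise.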 The conditions noted are these: small-molecule microarray, higher = more signal.
The nature of assay [18]: probe aNog binding to arrayed compounds – biochemical, biotinylated probe, 635/667 nm fluorescence, primary screen (AID 1115).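 Note: probe is biotinylated aNog protein used at 0.15 µg/mL for 1 h at 4 C; z-score combines 667 nm fluorescence of each spot with its signal to noise.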 The conditions noted are these: small-molecule microarray, higher = more signal.
In assay [19] the target is Torsin-1A-interacting protein 1 (Homo sapiens) (UniProt Q5JTV8). The assay is described as follows: compound microarray binding of lysate hLAP1 – cell lysate, small-molecule microarray, COS7 lysate, 635/667 nm fluorescence, primary screen (AID 1116). Conditions: 635 nm fluorescence, higher = more signal.
The target of assay [20] is Alpha-bungarotoxin (Bungarus multicinctus) (UniProt P60615). The assay is described as follows: compounds binding labelled alpha-BTX control protein – biochemical, small-molecule microarray, Alexa647 label, 635/667 nm fluorescence, artefact control for SMM control protein annotation, profiling panel (AID 1117). Conditions: alpha-BTX-A647 binding fluorescence, higher = more signal.

The source made the active and inactive calls.

Sequence of Torsin-1A-interacting protein 1 (Homo sapiens) (Q5JTV8 whole entry, looked up): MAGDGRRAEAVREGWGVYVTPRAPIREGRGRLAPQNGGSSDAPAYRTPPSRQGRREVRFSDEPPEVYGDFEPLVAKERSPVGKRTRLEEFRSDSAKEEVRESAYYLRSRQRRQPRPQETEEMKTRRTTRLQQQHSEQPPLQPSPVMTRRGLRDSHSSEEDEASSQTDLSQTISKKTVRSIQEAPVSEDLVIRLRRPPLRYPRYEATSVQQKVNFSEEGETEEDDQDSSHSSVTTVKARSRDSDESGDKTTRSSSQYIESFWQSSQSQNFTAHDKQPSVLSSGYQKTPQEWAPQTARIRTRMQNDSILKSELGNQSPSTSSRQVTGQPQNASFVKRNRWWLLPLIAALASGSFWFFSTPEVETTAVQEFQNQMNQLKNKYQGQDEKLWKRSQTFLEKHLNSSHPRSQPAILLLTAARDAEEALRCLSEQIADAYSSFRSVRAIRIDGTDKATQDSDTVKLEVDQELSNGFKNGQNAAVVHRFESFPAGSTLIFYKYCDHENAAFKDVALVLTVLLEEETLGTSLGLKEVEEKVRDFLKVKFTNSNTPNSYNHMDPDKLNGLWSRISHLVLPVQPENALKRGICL
Sequence of Left-right determination factor 2 (Homo sapiens) (O00292 whole entry, looked up): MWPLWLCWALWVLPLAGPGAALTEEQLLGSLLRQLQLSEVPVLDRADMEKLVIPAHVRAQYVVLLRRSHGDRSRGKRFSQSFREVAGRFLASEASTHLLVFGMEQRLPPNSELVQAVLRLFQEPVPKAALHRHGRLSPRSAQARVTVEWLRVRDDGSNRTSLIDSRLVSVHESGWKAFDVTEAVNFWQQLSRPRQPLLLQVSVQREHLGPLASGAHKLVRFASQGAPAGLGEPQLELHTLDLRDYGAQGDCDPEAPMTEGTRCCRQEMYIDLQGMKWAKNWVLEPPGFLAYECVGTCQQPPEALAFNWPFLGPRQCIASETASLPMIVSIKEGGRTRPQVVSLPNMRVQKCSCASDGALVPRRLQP
Sequence of Follistatin-related protein 3 (Homo sapiens) (O95633 whole entry, looked up): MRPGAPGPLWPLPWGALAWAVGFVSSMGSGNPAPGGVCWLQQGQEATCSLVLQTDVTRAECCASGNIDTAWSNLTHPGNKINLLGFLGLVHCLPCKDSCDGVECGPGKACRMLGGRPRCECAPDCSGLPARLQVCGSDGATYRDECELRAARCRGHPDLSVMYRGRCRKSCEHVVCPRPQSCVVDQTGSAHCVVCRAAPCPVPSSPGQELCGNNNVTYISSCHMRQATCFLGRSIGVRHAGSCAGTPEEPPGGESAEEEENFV
Sequence of Fibroblast growth factor 10 (Homo sapiens) (O15520 whole entry, looked up): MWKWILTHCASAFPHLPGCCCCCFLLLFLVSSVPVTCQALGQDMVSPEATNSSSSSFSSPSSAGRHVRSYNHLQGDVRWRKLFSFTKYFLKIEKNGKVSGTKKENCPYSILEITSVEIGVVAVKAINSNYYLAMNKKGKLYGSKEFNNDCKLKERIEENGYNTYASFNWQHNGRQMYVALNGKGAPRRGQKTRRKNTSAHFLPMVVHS
Sequence of Alpha-bungarotoxin (Bungarus multicinctus) (P60615 whole entry, looked up): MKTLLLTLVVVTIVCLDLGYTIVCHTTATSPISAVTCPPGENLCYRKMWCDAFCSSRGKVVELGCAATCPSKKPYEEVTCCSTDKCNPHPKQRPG
Sequence of Epidermal growth factor receptor (Homo sapiens) (P00533 whole entry, looked up): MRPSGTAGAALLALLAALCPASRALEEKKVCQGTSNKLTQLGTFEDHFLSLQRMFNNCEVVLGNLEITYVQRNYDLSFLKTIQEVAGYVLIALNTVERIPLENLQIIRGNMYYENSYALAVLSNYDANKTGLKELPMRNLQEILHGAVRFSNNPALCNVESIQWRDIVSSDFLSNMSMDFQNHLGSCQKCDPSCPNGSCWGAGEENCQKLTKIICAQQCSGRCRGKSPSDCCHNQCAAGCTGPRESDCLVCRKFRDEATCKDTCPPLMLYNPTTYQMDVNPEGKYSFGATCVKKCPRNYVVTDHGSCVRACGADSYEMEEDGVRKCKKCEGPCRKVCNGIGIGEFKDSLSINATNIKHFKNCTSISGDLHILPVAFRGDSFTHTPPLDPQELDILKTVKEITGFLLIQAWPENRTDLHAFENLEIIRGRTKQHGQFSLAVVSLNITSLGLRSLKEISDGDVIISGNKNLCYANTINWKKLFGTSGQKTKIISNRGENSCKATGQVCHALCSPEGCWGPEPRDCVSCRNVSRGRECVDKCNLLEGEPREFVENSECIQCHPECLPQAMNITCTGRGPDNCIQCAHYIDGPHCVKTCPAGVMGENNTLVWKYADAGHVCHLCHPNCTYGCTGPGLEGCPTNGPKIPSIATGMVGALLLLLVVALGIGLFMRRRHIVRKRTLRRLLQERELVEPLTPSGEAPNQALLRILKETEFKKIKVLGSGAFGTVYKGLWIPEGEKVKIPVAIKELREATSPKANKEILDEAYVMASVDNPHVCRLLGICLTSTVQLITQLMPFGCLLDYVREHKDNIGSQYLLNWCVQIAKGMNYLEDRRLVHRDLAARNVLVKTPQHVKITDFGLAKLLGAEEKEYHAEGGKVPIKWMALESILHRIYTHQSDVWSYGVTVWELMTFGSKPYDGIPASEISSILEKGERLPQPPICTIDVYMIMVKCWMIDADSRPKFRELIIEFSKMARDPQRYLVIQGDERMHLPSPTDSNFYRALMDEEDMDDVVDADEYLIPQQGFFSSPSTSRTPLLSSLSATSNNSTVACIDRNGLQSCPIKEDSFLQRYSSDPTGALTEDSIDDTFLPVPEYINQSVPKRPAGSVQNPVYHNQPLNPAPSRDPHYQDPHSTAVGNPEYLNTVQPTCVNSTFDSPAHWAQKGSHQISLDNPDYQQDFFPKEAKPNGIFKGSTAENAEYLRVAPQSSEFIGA
Sequence of Dickkopf-related protein 1 (Homo sapiens) (O94907 whole entry, looked up): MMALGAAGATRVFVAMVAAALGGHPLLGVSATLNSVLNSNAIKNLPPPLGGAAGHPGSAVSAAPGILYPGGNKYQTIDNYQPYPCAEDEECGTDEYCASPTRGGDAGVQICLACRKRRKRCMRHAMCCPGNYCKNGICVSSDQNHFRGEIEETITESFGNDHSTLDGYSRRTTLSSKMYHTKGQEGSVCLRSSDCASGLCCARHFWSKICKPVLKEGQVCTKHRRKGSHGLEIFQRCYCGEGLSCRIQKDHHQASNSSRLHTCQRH

Consider `C=CCC(OC(C)=O)[C@@H]1[C@@H](N(Cc2cccc3ccccc23)C(=O)c2ccc(C)cc2)c2cc(OCCCO)ccc2N1C(=O)Cc1ccc(OC)cc1` (stereo not given in full), for which the composite z-score in assay [1] is 0.102; in [2] it was -0.413; in assay [3] it was -0.281; in assay [5], -0.104; in assay [6], 0.0349; in assay [7] it was 0.254. For the same compound, the composite z-score was 0.492 in assay [8]; 0.576 in assay [9]; 1.05 in [10]; 0.332 in assay [11]; -0.248 in [13]; 0.327 in assay [14]. Besides, the composite z-score is -0.0943 in assay [15]; -0.124 in assay [16]; 0.0278 in assay [17]; -0.198 in assay [18]; 0.0873 in assay [19]; 0.215 in [20]. Besides, the z-score in [4] is -1.53 (inactive); in assay [12] it was -0.22.
For `COC(=O)C(CC#Cc1ccc2c(c1)[C@]1(C(=O)N2)[C@H](c2ccc(OCCO)cc2)N2[C@H](c3ccccc3)[C@H](c3ccccc3)OC(=O)[C@H]2[C@@H]1C(=O)NC[C@H](O)c1ccccc1)C(=O)OC`, the composite z-score in [1] turned out to be 1.62; in [2] it was 0.392; in assay [3], 0.473; in assay [5], 0.826; in [6] it was 0.801; in assay [7], 0.0713. In addition, the composite z-score is 0.617 in assay [8]; 0.271 in assay [9]; 0.39 in [10]; 1.17 in assay [11]; -0.0571 in assay [13]; 0.794 in assay [14]. The composite z-score is 0.524 in assay [15]; -0.0346 in assay [16]; 0.356 in assay [17]; 0.333 in assay [18]; -0.585 in [19]; 2.1 in [20]. Besides, the z-score was 0.348 (inactive) in assay [4] and -1.39 in assay [12].
With `CCCCCN1CC=CC23O[C@@H]4C=CCOC(=O)[C@@H]4[C@H]2C(=O)N(CCCO)[C@@H]3C1=O` (stereo not given in full), the composite z-score in assay [1] was 1.63; in assay [2], -0.263; in assay [3], 0.359; in [5], -0.519; in [6], 0.462; in assay [7], -0.681. Further, the composite z-score was -0.264 in assay [8]; -0.49 in [9]; 0.908 in [10]; 1.35 in [11]; -0.642 in assay [13]; -0.568 in assay [14]. The composite z-score in assay [15] was 0.487; in assay [16], -0.204; in assay [17], -0.0709; in assay [18], 0.0707; in assay [19], 2.65; in assay [20], -0.339. Moreover, the values for the z-score in assay [4] and in [12] were -1.76 (inactive) and -0.538, respectively.
In the case of `O=C1O[C@@H](c2ccccc2)[C@@H](c2ccccc2)N2[C@@H](c3ccc(OCCO)cc3)[C@]3(C(=O)Nc4ccccc43)[C@@H](C(=O)Nc3nc4ccccc4s3)[C@H]12`, the composite z-score in [1] stood at 1.66; in assay [2], 0.738; in [3], 0.478; in assay [5], 1.31; in [6], 1.07; in [7] it was 0.528. In addition, the composite z-score came out at 1.15 in [8]; 0.651 in [9]; 0.411 in assay [10]; 1.44 in [11]; 1.05 in [13]; 1.67 in assay [14]. In addition, the composite z-score is 0.241 in assay [15]; 0.105 in [16]; 0.171 in assay [17]; 1.27 in assay [18]; 1.5 in assay [19]; 1.78 in assay [20]. The figures for the z-score in assay [4] and in [12] were -0.876 (inactive) and -2.66, respectively.
With `O=C1C2C=CC(C(O)c3ccc(-c4ccccc4)s3)N(n3cnnc3)C2C(=O)N1Cc1ccccc1` (stereo not given), the composite z-score in assay [1] was 0.633; in [2], 0.0447; in [3] it was 0.746; in [5], 0.0262; in assay [6], -0.751; in [7], -0.486. The composite z-score is -0.435 in assay [8]; -0.539 in assay [9]; 0.631 in [10]; 0.423 in assay [11]; -0.253 in assay [13]; -0.164 in assay [14]. Also, the composite z-score in [15] was -0.377; in assay [16] it was -0.096; in assay [17], 0.0062; in assay [18], 0.141; in [19], 0.585; in assay [20] it was 0.399. In addition, the z-score is -0.36 (inactive) in assay [4] and -0.602 in assay [12].
For `COCCOC(=O)N1C(=O)[C@@]2(c3cc(C#CCNC(N)=O)ccc31)[C@H](C(=O)N1CCc3cc(OC)c(OC)cc3C1)[C@H]1C(=O)O[C@H](c3ccccc3)[C@H](c3ccccc3)N1[C@@H]2c1ccc(OCCO)cc1`, the composite z-score was 1.06 in [1]; -0.0141 in assay [2]; -0.053 in assay [3]; 1.28 in assay [5]; -0.08 in assay [6]; 0.528 in assay [7]. The composite z-score in assay [8] was found to be 1.17; in assay [9] it was 0.529; in assay [10], 0.886; in assay [11], 0.581; in assay [13], 0.556; in [14], 0.432. Moreover, the composite z-score is -0.178 in assay [15]; -0.0236 in assay [16]; 0.0637 in assay [17]; -0.794 in assay [18]; 0.5 in assay [19]; 0.399 in [20]. Further, the z-score in [4] is -0.0304 (inactive); in assay [12], -0.45.

The values above are taken from PubChem BioAssay.
